Inconclusive results are not listed. Unmarked numbers belong to inactive results. The source made the active and inactive calls. The call rests on the fitted dose curve; in most records, active means well fitted inhibition curve with a large enough effect; inconclusive means small, poorly fitted or top-dose-only effect; inactive means flat fitted curve, though single readings scatter.

The text below walks through data of PubChem BioAssay (NCATS).

Chain of Lysine-specific demethylase 5B (Homo sapiens) (Q9UGL1 whole entry, looked up): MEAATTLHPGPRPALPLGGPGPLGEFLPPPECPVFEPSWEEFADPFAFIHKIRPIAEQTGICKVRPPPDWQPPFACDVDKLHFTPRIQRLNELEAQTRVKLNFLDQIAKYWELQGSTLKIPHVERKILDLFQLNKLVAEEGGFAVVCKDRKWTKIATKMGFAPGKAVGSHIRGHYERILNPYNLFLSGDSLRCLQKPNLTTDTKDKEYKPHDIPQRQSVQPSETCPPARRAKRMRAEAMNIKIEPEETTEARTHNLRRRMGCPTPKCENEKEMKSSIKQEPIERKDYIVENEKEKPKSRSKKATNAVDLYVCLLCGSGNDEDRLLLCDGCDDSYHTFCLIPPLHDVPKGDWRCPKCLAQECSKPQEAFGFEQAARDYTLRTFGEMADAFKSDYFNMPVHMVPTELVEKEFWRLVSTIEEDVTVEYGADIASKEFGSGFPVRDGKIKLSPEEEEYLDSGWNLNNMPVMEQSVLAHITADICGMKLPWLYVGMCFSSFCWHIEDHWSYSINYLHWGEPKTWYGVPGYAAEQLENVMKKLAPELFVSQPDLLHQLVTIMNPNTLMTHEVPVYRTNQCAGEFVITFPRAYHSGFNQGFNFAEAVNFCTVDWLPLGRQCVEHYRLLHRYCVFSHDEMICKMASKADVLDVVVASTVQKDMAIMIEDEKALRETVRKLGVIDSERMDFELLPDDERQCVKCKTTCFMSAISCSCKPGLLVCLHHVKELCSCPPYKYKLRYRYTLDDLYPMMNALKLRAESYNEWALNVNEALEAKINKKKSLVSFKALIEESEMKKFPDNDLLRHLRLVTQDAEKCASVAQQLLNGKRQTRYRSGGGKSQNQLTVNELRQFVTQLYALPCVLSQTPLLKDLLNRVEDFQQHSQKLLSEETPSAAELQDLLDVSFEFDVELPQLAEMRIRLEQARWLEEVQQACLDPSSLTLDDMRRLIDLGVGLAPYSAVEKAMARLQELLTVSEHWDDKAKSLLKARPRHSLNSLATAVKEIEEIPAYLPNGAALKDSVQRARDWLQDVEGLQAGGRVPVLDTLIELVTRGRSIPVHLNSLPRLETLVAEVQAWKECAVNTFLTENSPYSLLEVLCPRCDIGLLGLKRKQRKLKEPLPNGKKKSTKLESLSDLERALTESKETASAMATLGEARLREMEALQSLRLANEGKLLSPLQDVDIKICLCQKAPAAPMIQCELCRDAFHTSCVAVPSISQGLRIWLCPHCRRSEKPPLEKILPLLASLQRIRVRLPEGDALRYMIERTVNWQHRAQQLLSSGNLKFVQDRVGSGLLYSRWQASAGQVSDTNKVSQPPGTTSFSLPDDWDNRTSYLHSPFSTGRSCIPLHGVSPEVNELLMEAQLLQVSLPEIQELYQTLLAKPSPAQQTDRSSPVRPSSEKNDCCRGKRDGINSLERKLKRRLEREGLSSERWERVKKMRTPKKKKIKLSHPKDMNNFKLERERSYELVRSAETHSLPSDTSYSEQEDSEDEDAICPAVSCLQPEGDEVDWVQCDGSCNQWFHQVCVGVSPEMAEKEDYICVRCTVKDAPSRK

The assay has as its target Lysine-specific demethylase 5B (Homo sapiens) (UniProt Q9UGL1). The assay is described as follows: Optimization screen for KDM5B Histone Demethylases FDH coupled qHTS against the LOPAC library (AID 1347166). Further: 0% is about no effect. Particulars: KDM5B demethylation, FDH-coupled NADH fluorescence (FDH is formaldehyde dehydrogenase); at 57.5 µM (top of the series). In outline: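 KDM5BDeltaAP (200nM final) in 50mM HEPES pH 7.5, 0.01% Tween-20 was preincubated with compound for 10 min at room temperature. A substrate mix of 12.5uM H3K4Me3, 25uM a-ketoglutarate, ascorbate, Fe2+, NAD+ and formaldehyde dehydrogenase was then added. NADH fluorescence (340/450 nm) was read initially and after 30 min.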
In general terms: qHTS replaces the single test concentration by a dilution series.
Take `N[C@@H](CCC(=O)N[C@H](CSN=O)C(=O)NCC(=O)O)C(=O)O`: the activity, negative = inhibition is -9.68%.

Consider `Cc1nc2c(OCc3ccccc3)cccn2c1CC#N`, for which the activity, negative = inhibition was 0.134%.

Regarding `O[Si](CCCN1CCCCC1)(c1ccc(F)cc1)C1CCCCC1` (stereo not given), the activity, negative = inhibition was -4.4%.

For `CC(/C=C/c1cccc(Oc2ccc(F)cc2)c1)N(O)C(N)=O` (stereo not given), the activity, negative = inhibition is -9.88%.

Regarding `C#CC(N)CCC(=O)O` (stereo not given), the activity, negative = inhibition was -0.625%.

Regarding `COc1ccc(CCN(C)CCc2ccc(OC)c(OC)c2)cc1OC`, the activity, negative = inhibition was 3.09%.

Take `Nc1ccc2c3c(cccc13)C(=O)NC2=O`: the activity, negative = inhibition was -16.6%.

Regarding `Cn1c(=O)c2c(nc(/C=C/c3cccc(Cl)c3)n2C)n(C)c1=O`, the activity, negative = inhibition was -517% (active).

For `CCC1(O)CC2CN(CCc3c([nH]c4ccccc34)[C@@](C(=O)OC)(c3cc4c(cc3OC)N(C=O)C3[C@]45CCN4CC=C[C@@](CC)([C@@H](OC(C)=O)[C@]3(O)C(=O)OC)[C@H]45)C2)C1` (stereo not given in full), the activity, negative = inhibition is -9.11%.

For `N[C@H](C(=O)O)[C@H]1C[C@@H]1C(=O)O`, the activity, negative = inhibition was -7.37%.

In the case of `Brc1c(Br)c(Br)c2[nH]cnc2c1Br`, the activity, negative = inhibition was 0.346%.

Consider `Cc1nc(N=Nc2ccc(C(=O)O)cc2)c(COP(=O)(O)O)c(C=O)c1O`, for which the activity, negative = inhibition was -12.4%.

Take `N=C(N)c1ccccc1`: the activity, negative = inhibition was -3.44%.

For the compound `O=C(O)C1=CCCN(CCON=C(c2ccccc2)c2ccccc2)C1`, the activity, negative = inhibition was 1.04%.

For the compound `CCCCCC[C@@H]([C@@H](C)O)n1cnc2c(N)ncnc21`, the activity, negative = inhibition is -6.57%.

In the case of `O=c1ccn([C@@H]2O[C@H](COP(=O)(O)OP(=O)(O)O)[C@@H](O)[C@H]2O)c(=O)[nH]1`, the activity, negative = inhibition was -0.701%.

For `N#CC(C#N)=C(N)/C(C#N)=C/c1ccc(O)cc1`, the activity, negative = inhibition was -9.24%.

As to `CCC1(O)CC2CN(CCc3c([nH]c4ccccc34)[C@@](C(=O)OC)(c3cc4c(cc3OC)N(C)C3[C@]45CCN4CC=C[C@@](CC)([C@@H](OC(C)=O)[C@]3(O)C(=O)OC)[C@H]45)C2)C1` (stereo not given in full), the activity, negative = inhibition was -13.4%.

Take `C=CCn1c(=O)c2c(nc(-c3ccc(S(=O)(=O)O)cc3)n2C)n(C)c1=O`: the activity, negative = inhibition is -806% (active).

For `CCCCOC(=O)NS(=O)(=O)c1sc(CC(C)C)cc1-c1ccc(Cn2c(CC)nc3c(C)cc(C)nc32)cc1`, the activity, negative = inhibition was -19.3%.

As to `O=C(O)C1CN(CCCP(=O)(O)O)CCN1` (stereo not given), the activity, negative = inhibition is 0.457%.

Take `C=C1C[C@@]23CC[C@H]4[C@@](C)(CCC[C@@]4(C)C(=O)OC4OC(CO)C(O)C(O)C4O)[C@@H]2CC[C@]1(OC1OC(CO)C(O)C(O)C1OC1OC(CO)C(O)C(O)C1O)C3` (stereo not given in full): the activity, negative = inhibition is -7.5%.

In the case of `CCCCC[C@H](CC(=O)NO)C(=O)N[C@H](C(=O)N1CCC[C@H]1CO)C(C)C`, the activity, negative = inhibition is 9.91%.

With `CC(C)NC[C@H](O)COc1cccc2ccccc12`, the activity, negative = inhibition was -12%.

Take `N[C@H](C(=O)O)c1cc(O)cc(O)c1`: the activity, negative = inhibition is -24%.

On to `COc1ccc(C(=O)NCc2cccnc2)cc1C(=O)NCc1cccnc1`, for which the activity, negative = inhibition was -3.95%.

Consider `C=CC[C@H](N)C(=O)O`, for which the activity, negative = inhibition is -4.4%.

As for `NC1CONC1=O` (stereo not given), the activity, negative = inhibition is -3.54%.

Consider `COCc1nc2c([nH]1)c(=O)n(C)c(=O)n2CC(C)C`, for which the activity, negative = inhibition is -5.87%.

For `O=C(c1ccc2c(c1)OCCO2)N1CCCCC1`, the activity, negative = inhibition is -3.79%.

With `CC(N)=O`, the activity, negative = inhibition was -7.02%.

Consider `CCCCCCC/C=C\CCCCCCCCC(=O)O`, for which the activity, negative = inhibition was -29.9%.

In the case of `CC(C)[C@@H]1CC[C@@H](C)C[C@@H]1P(=O)(c1ccccc1)c1ccccc1`, the activity, negative = inhibition is -4.33%.

On to `CCCn1c(=O)c2[nH]c(C3CCCC3)nc2n(CCC)c1=O`, for which the activity, negative = inhibition was -5.16%.

For `NC1C=CC=C(C(=O)O)C1` (stereo not given), the activity, negative = inhibition was -9.6%.
